Screening results as filed in PubChem BioAssay.
RECQ1 inh = qHTS Assay for Inhibitors of RecQ-Like Dna Helicase 1 (RECQ1); AID 2549, 2010; actives 0.54% (n = 240,000); RECQ1 DNA unwinding, red fluorescence kinetic read; Potency, µM (titrated, usually from 57.3 µM), for the others: at the highest dose activity, negative = inhibition, usual class: inhibitors;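 further: plate controls were vehicle for no effect and no enzyme for full effect; nearly all actives have a fitted effect of over 30% in size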
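50 nM RECQ1T1 preincubated 15 min with compound in Tris pH 8.0 buffer with MgCl2, DTT, Tween-20 and 2.5 ug/ml poly(dI-dC); started with 200 nM TAMRA/BHQ-2 forked duplex and 2 mM ATP. Unwinding read as fluorescence (525/598 nm), two reads 2 h apart.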
TRb SRC2 PPI = qHTS for Inhibitors of the Interaction of Thyroid Hormone Receptor and Steroid Receptor Coregulator 2; TRbeta-SRC2 peptide binding, fluorescence polarization; receptor liganded with 1 µM T3; Potency, µM (highest dose often 106 µM), for the others: at the top dose activity change, negative = inhibition, most hits filed as inhibitors; actives 0.065% (n = 280,000); AID 1469, 2008;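 further: plate controls were bound peptide for no effect and peptide without receptor for full effect; nearly all actives have a fitted effect of over 50% in size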
Target sequence (P10828 whole entry, looked up): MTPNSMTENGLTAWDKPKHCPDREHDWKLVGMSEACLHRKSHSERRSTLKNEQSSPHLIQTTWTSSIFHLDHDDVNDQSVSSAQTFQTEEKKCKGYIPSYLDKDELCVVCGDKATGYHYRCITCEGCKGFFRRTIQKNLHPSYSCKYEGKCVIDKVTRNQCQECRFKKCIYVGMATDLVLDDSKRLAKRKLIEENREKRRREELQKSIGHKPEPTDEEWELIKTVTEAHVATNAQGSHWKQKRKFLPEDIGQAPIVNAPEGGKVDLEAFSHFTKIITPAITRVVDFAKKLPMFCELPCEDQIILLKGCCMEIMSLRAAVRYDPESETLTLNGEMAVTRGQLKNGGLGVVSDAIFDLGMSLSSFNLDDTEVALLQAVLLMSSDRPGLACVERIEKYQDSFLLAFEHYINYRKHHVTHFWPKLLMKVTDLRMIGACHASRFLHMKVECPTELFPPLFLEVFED
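Read-out is fluorescence polarization (555 nm excitation, 632 nm emission) of a Texas Red SRC2 coactivator peptide; loss of signal reflects blocked binding to human TRb ligand-binding domain in the presence of 1 uM T3.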
WRN helicase inh-1 = qHTS for Inhibitors of WRN Helicase; Bifunctional 3'-5' exonuclease/ATP-dependent helicase WRN (Homo sapiens), Q14191; WRN helicase unwinding, fluorescent forked duplex, kinetic; Potency, µM (doses to about 114 µM), for inactives: top-dose activity change, negative = inhibition, most hits filed as inhibitors; actives 0.46% (n = 360,000); AID 651768, 2012; further: on the % scale 0 is the no-effect control and ±100 the full control effect; nearly all actives have a fitted effect of over 55% in size
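WRN at 20 nM final was preincubated with compound for 15 min at room temperature; reaction started with 100 nM forked duplex oligonucleotide carrying fluorophore and quencher plus 2 mM ATP (final). Unwinding followed kinetically by red fluorescence (ex 525/em 598 nm).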
BLM helicase inh-1 = qHTS Assay for Inhibitors of Bloom's syndrome helicase (BLM); Potency, µM (top dose mostly 56.1 µM), for inactives: at the top dose activity change, negative = inhibition, actives largely listed as inhibitors; actives 0.2% (n = 350,000); recombinant BLM DNA unwinding, fluorescence dequenching; AID 2528, 2010; RecQ-like DNA helicase BLM (Homo sapiens), P54132;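 further: plate controls were vehicle for no effect and no enzyme for full effect; nearly all actives have a fitted effect of over 35% in size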
APEX1 inh = qHTS Assay for Inhibitors of the Human Apurinic/apyrimidinic Endonuclease 1 (APE1) | recombinant APE1, TAMRA/BHQ-2 abasic DNA cleavage fluorescence | Potency, µM (highest dose often 65.8 µM), for inactives: at the top dose activity change, negative = inhibition, hits mostly inhibitors | actives 0.35% (n = 350,000) | AID 2517, 2012;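 further: plate controls were vehicle for no effect and reference inhibitor for full effect; nearly all actives have a fitted effect of over 55% in size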
Target sequence (P27695 whole entry, looked up): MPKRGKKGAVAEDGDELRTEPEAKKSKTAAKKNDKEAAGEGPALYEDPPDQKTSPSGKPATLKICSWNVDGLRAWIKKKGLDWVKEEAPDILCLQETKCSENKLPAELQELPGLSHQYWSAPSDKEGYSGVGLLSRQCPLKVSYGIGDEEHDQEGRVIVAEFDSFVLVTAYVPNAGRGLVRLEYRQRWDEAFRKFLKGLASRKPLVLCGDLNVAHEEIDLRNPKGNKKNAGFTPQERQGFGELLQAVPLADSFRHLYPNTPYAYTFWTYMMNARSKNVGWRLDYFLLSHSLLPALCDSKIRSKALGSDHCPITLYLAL
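Measures dequenching upon AP-site incision of a 5'-TAMRA/3'-BHQ-2 THF-containing duplex, 50 nM; human APE1 0.75 nM after 15 min room-temperature exposure to compound; kinetic three-point read at one-minute spacing.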
TR SRC2 fluor cs = Total Fluorescence Counterscreen for Inhibitors of the Interaction of Thyroid Hormone Receptor and Steroid Receptor Coregulator 2; TRb/SRC2 Texas Red total fluorescence interference; Potency, µM (series often up to 106 µM), for the others: top-dose fluorescence change, negative = quenching; actives 0.29% (n = 280,000); active means well fitted curve in either direction with a large enough effect; inconclusive means small, poorly fitted or top-dose-only effect; further: on the % scale 0 is the no-effect control and ±100 the full control effect
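Human TRb ligand-binding domain at 0.6 uM with 20 nM Texas Red SRC2 peptide in Tris buffer containing 1 uM T3 and 5% DMSO, incubated with compound 5 h at ambient temperature. Total fluorescence (555/632 nm) calculated as parallel + 2 × perpendicular.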
WRN helicase inh-2 = qHTS for Inhibitors of WRN Helicase: Confirmatory Assay for Cherry-picked Compounds. Potency, µM (titrated, usually from 57.1 µM), without a hit: at the top dose activity, negative = inhibition, most hits filed as inhibitors. actives 63% (n = 610). AID 720497, 2013. shares compounds with WRN helicase inh-1. WRN helicase DNA unwinding, fluorescence kinetic; further: nearly all actives have a fitted effect of over 65% in size
TO DNA binding = qHTS for Inhibitors of WRN Helicase: Thiazole Orange DNA Binding Counterscreen; actives 10% (n = 610); shares compounds with WRN helicase inh-1; AID 720499, 2013; thiazole orange DNA binding displacement, fluorescence; Potency, µM (titrated, usually from 57.1 µM), without a hit: at the top dose activity change, negative = inhibition, actives largely listed as inhibitors;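 further: drop in dye fluorescence marks compound binding to DNA; on the % scale 0 is the no-effect control and ±100 the full control effect; nearly all actives have a fitted effect of over 60% in size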
BLM helicase inh-2 = qHTS for Inhibitors of WRN Helicase: BLM Helicase Counterscreen for WRN Inhibitors; shares compounds with WRN helicase inh-1; Potency, µM (titrated, usually from 57.1 µM), without a hit: top-dose activity change, negative = inhibition, actives largely listed as inhibitors; Recombinant BLM helicase DNA unwinding, red fluorescence; actives 60% (n = 610); further: nearly all actives have a fitted effect of over 60% in size
* hit, by the source's call; i = inactive; ? = inconclusive; · = no result given; [ ] = dose if it differs, or a comment. In the library only some 0.91% were active in any assay of this set; here they are far more common. Unless noted, the call rests on the fitted dose curve; in most records, active means well fitted curve in the direction sought with a large enough effect; inconclusive means small, poorly fitted or top-dose-only effect, or another doubt; inactive means no such curve, though single readings can be large; an effect the other way counts as inactive or inconclusive. Potency means the concentration at half of the fitted maximal effect.

SMILES | RECQ1 inh | TRb SRC2 PPI | WRN helicase inh-1 | BLM helicase inh-1 | APEX1 inh | TR SRC2 fluor cs | WRN helicase inh-2 | TO DNA binding | BLM helicase inh-2
O=C(Nc1cccc(C(F)(F)F)c1)c1ccc2snnc2c1 | · | -2% | · | 0% | · | 0% | · | · | ·
COc1ccccc1N(CC(=O)NCc1ccccc1)S(=O)(=O)c1cccs1 | · | · | 11% | · | · | · | · | · | ·
C#CCOc1ccc2c3c(c(=O)oc2c1)CCCC3 | · | · | 2% | -7% | 2% | · | · | · | ·
CC1(C)CC(=O)C(C(C2=C(O)CC(C)(C)CC2=O)c2cccs2)C(=O)C1 (stereo unspecified) | 4% | 1% | ? | 1% | -4% | 0% | -8% | -7% | -6%
Cc1ccccc1NC(=O)Cn1nc(C(=O)O)c2ccccc2c1=O | · | · | -4% | -1% | 35% | · | · | · | ·
O=S(=O)(Cc1ccccc1)N(O)c1ccccc1 | · | · | ? | -4% | 6% | · | 1% | -7% | 0%
Cn1cnc([N+](=O)[O-])c1S(=O)(=O)c1ccc(Cl)cc1 | -10% | 6% | ? | 4% | 3% | 1% | -19% | -5% | -16%
CN1C(=O)CC(N2CCC(C(N)=O)CC2)C1=O (stereo unspecified) | -6% | -3% | 5% | 0% | 1% | 2% | · | · | ·
COc1ccc(-c2csc(NC(=S)NC(=O)c3cccs3)n2)cc1OC | -22% | 7% | ? | -19% | -9% | -9% | ? | ? | ?
COC(=O)NC(c1cccc(F)c1)[C@@]1(C(=O)OC)CCCC1=O (stereo partly specified) | 2%[11.5 µM] | 3%[11.2 µM] | · | -1%[12.4 µM] | ? | 1%[11.2 µM] | · | · | ·
C=CCn1c(SCC(=O)c2ccc(O)c(O)c2)nnc1-c1ccccc1OC | ? | -1% | ? | -4% | -5% | -4% | 15µM* | -7% | 12µM*
CCCCNc1nc(C)nc2c1nc(-c1ccccc1)n2C1CCN(Cc2ccccc2)C1 (stereo unspecified) | 1% | 1% | · | -9% | -3% | 1% | · | · | ·
O=c1cc(N2CCNCC2)nc2sc(-c3ccncc3)nn12 | · | · | · | · | · | · | 6.1µM* | 6.8µM* | 1.2µM*
OC1CCCCCCCCCCC1 | · | 1%[201 µM] | · | · | · | -3%[201 µM] | · | · | ·
CCOC(=O)C1=C(C)N=c2sc(=Cc3cc(Cl)c(OCC(=O)O)c(Cl)c3)c(=O)n2C1c1cccc(OC)c1 (stereo unspecified) | · | · | 79µM* | · | · | · | 30µM* | 21% | ?
COc1ccccc1NC(=O)CCN1CCCCC1 | · | 2% | · | -2% | · | -4% | · | · | ·
COc1ccccc1C1CC(=O)Oc2cc(C)c(Cl)cc21 (stereo unspecified) | -19%[81.1 µM] | 9% | -14% | -16%[75.6 µM] | 8% | 4% | · | · | ·
O=c1c(Br)ccc(Br)cc1Br | · | · | 10µM* | · | · | · | 24µM* | -20% | 22µM*
CCOC(=O)CSc1nnc(-c2ccccc2)o1 | -6% | -3% | -1% | 4% | 2% | -1% | · | · | ·
N#Cc1ccc(CCc2ccccc2)[nH]c1=O | · | · | 2% | · | · | · | · | · | ·
CC(C)c1nnc(NC(=O)c2ccc(N3C(=O)CCC3=O)cc2)s1 | 5% | -2% | -6% | 0% | -4% | 0% | · | · | ·
N[C@H](C(=O)O)C1[C@H](C(=O)O)[C@H]1C(=O)O (stereo partly specified) | 1% | 2% | · | -1% | 0% | 1% | · | · | ·
O=C1Nc2ccc3sc4ccccc4c3c2C1=O | 25% | 5% | ? | ? | ? | -7% | ? | 24µM* | 7.6µM*
COc1cc(-c2cnc3c(NC(C)=O)cc(-c4ccc(N5CCN(C)CC5)cc4)cn23)cc(OC)c1OC | · | · | -5% | · | · | · | · | · | ·
N#CC1C(=O)c2ccccc2C1c1ccccc1 (stereo unspecified) | · | · | 13µM* | · | · | · | -14% | 2% | -15%
SMILES | RECQ1 inh | TRb SRC2 PPI | WRN helicase inh-1 | BLM helicase inh-1 | APEX1 inh | TR SRC2 fluor cs | WRN helicase inh-2 | TO DNA binding | BLM helicase inh-2
CCC(=O)N1CCC1(C)C(=O)Nc1ccc2nc(C)ccc2c1 (stereo unspecified) | · | · | -3% | · | · | · | · | · | ·
CC(=O)NC1C(=O)N(CCN2CCOCC2)c2ccc(C)cc21 (stereo unspecified) | · | · | -18% | -20% | ? | · | · | · | ·
C=CCn1c(SCC(=O)c2ccc(O)c(O)c2)nnc1-c1cccc(C)c1 | · | · | 20µM* | · | -6% | · | 8.6µM* | -9% | ?
C/C=C/c1ccc(OCCCNC(C)CC)c(OC)c1 (stereo unspecified) | -3% | -16% | ? | -10% | 3% | -2% | 2% | -2% | 3%
O=C1C(=O)N(c2ccccn2)C(c2cccc([N+](=O)[O-])c2)/C1=C(/O)c1ccc(Br)cc1 (stereo unspecified) | · | · | 3% | -5% | 0% | · | · | · | ·
CC(=O)c1cccc(NC(=O)c2ccc3c(c2)c(C)c(C)n3Cc2ccc(Cl)cc2)c1 | · | 6% | · | -7% | · | 0% | · | · | ·
C#CCOCCOCCOCCNc1nc(N2CCN(C(=O)Cn3cc(CCO)nn3)CC2)nc(N2CCN(C(=O)Cn3cc(CCO)nn3)CC2)n1 | · | · | 1% | · | · | · | · | · | ·
COc1ccccc1N(CC(=O)NCc1ccco1)S(=O)(=O)c1ccc(C)cc1 | · | · | 35µM* | -30% | 21µM* | · | 17µM* | 29% | 14µM*
S=C(S)O[C@@H]1C[C@@H]2C[C@H]1[C@@H]1CCC[C@H]21 | -20% | -10% | · | 1% | ? | -3% | · | · | ·
